# Compounds with a hit are over-represented: about 4.9% of the library has one in this group of screens.
# HSP90 inh: blocks HSP90-mediated luciferase refolding in reticulocyte lysate | Rabbit reticulocyte lysate, luciferase refolding luminescence, 3 h | inhibition, % at 5.6 µM | 290,000 compounds, 0.91% hits;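 active means inhibition above the screen-wide mean plus 3 SD, computed separately per campaign, cut at about 16% in these data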;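 further: inhibitors lower the luminescence because luciferase stays unfolded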
# Platelet DG rel: modulates dense granule release in human platelets; human platelet-rich plasma, SFLLRN dense granule ATP release, luminescence; inhibition, %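 (compounds screened at 7.5 µM in platelet-rich plasma)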; 300,000 compounds, 0.22% hits;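 active means mean replicate score, as percent of positive control, at or above 50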
# HSF1 activator: increases HSF-1 driven luciferase reporter signal. NIH3T3-HGL HSF-1 luciferase reporter, MG132, 8 h; 100% = twice DMSO control signal. activation, % at 9 µM. 300,000 compounds, 1.7% hits;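 active means mean replicate activation of at least 50% with a set share of replicates each reaching 50%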
# HSF1 inhib: HSF1 inhibition; NIH3T3-HGL HSE-luciferase, MG132-induced, luminescence 8 h; hits give low values; activity change, negative = inhibition, % at 7.5 µM (by protocol); 300,000 compounds, 0.77% hits; AID 2098;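 active means more than half of replicate wells show activity change below -50%, luminescence cut by over half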;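 further: luciferase reports HSF-1 transcriptional activity via heat shock element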
# MPTP block: blocks calcium-induced mitochondrial swelling; isolated mouse mitochondria, Ca2+ swelling absorbance, 30 min; inhibition, % at 10 µM; 360,000 compounds, 1.4% hits;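 active means inhibition of 50% or more, scaled per plate between neutral and stimulator controls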
# dFosB act: mouse delta FosB homodimer activation; P13346; purified delta FosB, TAMRA-CDK5 oligo fluorescence polarization; percent of positive-control signal above neutral wells; activation, % at 25 µM; 340,000 compounds, 0.99% hits; AID 493131;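 active means mean activation above about 17%, with every replicate also reaching it, limit read from the data, passing the limit was not always enough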
# Target sequence (P13346 whole entry, looked up): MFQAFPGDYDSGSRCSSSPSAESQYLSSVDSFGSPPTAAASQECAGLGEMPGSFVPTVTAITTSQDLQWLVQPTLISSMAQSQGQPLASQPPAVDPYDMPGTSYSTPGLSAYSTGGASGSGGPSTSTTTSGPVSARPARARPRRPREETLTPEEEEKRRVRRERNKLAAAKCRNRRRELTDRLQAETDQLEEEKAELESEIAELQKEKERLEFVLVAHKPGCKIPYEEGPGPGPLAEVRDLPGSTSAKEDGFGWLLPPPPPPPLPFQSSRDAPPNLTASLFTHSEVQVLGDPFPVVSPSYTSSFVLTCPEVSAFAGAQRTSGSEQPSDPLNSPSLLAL
# A number is an active result; - = inactive; ? = inconclusive; . = no result given.
SMILES,HSP90 inh,Platelet DG rel,HSF1 activator,HSF1 inhib,MPTP block,dFosB act
Oc1ccc(N=Cc2ccc(OCc3ccccc3)cc2)cc1,-,-,65,-,-,-
O=S(=O)(Nc1cccc2cccnc12)c1ccc(S(=O)(=O)N2CCCC2)cc1,-,-,189,-,-,-
Cc1nnc(N2C(=O)C(O)=C(C(=O)c3ccco3)C2c2ccc(C(C)(C)C)cc2)s1 (stereo not given),-,52,-,-,-,-
COC(=O)c1ccc(NC(C)C(=O)OC)c([N+](=O)[O-])c1 (stereo not given),-,-,-,-,-,-
COc1cc(OC)c(OC)cc1CN(C)CCc1ccccn1,-,-,73.8,-,-,-
N#Cc1sc(NCc2cccc(Cl)c2)nc1Cl,-,-,-,-,-,-
COc1ccc(N(C)S(=O)(=O)c2cccc(C(=O)OCC(=O)Nc3cc(C)ccc3OC)c2)cc1,.,.,.,.,-,.
Cc1cccc2sc(NNC(=O)C3COc4ccccc4O3)nc12 (stereo not given),-,-,-,-87,-,-
O=C(N/N=C/C(Br)=C/c1ccccc1)c1ccccc1F,-,-,250,-,-,-
Cc1nc(S(=O)(=O)c2ccc(Cl)cc2)c(NCc2ccccc2)o1,-,-,64.1,-,-,-
O=C(COc1ccc(/C=C\[N+](=O)[O-])cc1)N1CCOCC1,-,-,181,-,-,-
COc1ccc(NC(=O)C/C(C)=N/NC(=O)c2cccs2)c([N+](=O)[O-])c1,-,-,70,-,-,-
O=C1CCC/C(=N\NC(=O)c2ccc(COc3ccccc3-c3ccccc3)cc2)C1,-,-,72,-,-,-
CCN(CC)CCn1c(NC(=O)c2ccc(C)cc2)nc2ccccc21,-,-,57,-,-,-
CC(C)(C)c1csc(NC(=O)c2cccs2)n1,-,-,54.5,-,-,-
COc1ccc(OCCN2C(=O)c3cccc(N)c3C2=O)cc1,-,-,59,-,-,-
COc1cccc(/C=C/C(=O)c2ccc[nH]2)c1,-,-,86.2,-,-,-
CCN1CCCC1CNC(=O)c1ccc2c(c1)NC(=O)/C(=C\c1ccc(C)cc1)S2 (stereo not given),-,-,-,-,-,39
Cc1ccc(C(=O)/C=C/c2ccc3c(c2)OCO3)o1,-,-,59.5,-,-,-
O=C(Nc1ccc(N2CCCC2)cc1)c1ccc(Br)o1,-,-,-,-,-,40
O=C(CN1C(=O)/C(=C/c2ccc(F)cc2)SC1=S)NC1C=CS(=O)(=O)C1 (stereo not given),-,-,-,-,-,26.1
Cc1noc(C)c1C(=O)Nc1nccs1,-,-,-,-,-,-
CC(=O)Nc1cc(OC(C)=O)c2nonc2c1OC(C)=O,85,.,.,.,-,-
COc1ccc(/C=C/C(=O)OCC(=O)Nc2cc(S(=O)(=O)N(C)C)ccc2Cl)cc1,-,-,-,-,-,-
Cc1cccc(CSC(=N)N)c1,-,-,-,-,-,-
SMILES,HSP90 inh,Platelet DG rel,HSF1 activator,HSF1 inhib,MPTP block,dFosB act
O=C(Nc1cccc(Cl)c1)N1CCC(CO)(CCOc2ccccc2)CC1,-,-,94.8,-,-,-
O=C1C2CC=CCC2C(=O)N1c1ccc(NCCc2ccc(Cl)cc2)c([N+](=O)[O-])c1 (stereo not given),-,-,-,-,-,-
CCCCN(C(=O)c1ccc2c(c1)OCO2)c1c(N)n(CC(C)C)c(=O)[nH]c1=O,.,.,.,.,-,-
COc1ccc(CO/N=C/c2c(C)[nH]c(=O)[nH]c2=O)cc1,-,72,-,-,-,-
CCCc1[nH]nc2c1C(c1cc(OC)cc(OC)c1)C(C#N)=C(N)O2 (stereo not given),-,-,-,-,-,-
CC1=C(C(=O)N2CCCCCC2)CC(CC(=O)NCCCCc2ccccc2)C(=O)N1Cc1ccccc1 (stereo not given),.,.,.,.,-,.
O=C(Nc1ccc(S(=O)(=O)Nc2nccs2)cc1)c1cccc(N2C(=O)c3ccccc3C2=O)c1,-,-,-,-,-,-
O=C(Nc1nc2ccccc2s1)Nc1ccc(F)cc1F,-,-,50.2,-,-,-
Cn1c(N)c(C(=O)COC(=O)Cc2ccc(F)cc2)c(=O)n(C)c1=O,.,.,.,.,-,-
CC(=O)c1ccc(NC(=O)Nc2cccc3ccccc23)cc1,-,.,.,.,-,-
COc1ccc2[nH]c(=O)c(CN(C(=O)COc3ccccc3)C(C)C)cc2c1,-,-,63.6,-,-,-
CCN(CC)C(=O)[C@H]1C[C@H](CC(=O)NCc2cccc(C(F)(F)F)c2)C(=O)N2CCc3c([nH]c4cc(-c5ccco5)ccc34)[C@]12C,.,.,.,.,-,-
CC1CC(=O)NN=C1c1ccc(NCCO)c([N+](=O)[O-])c1 (stereo not given),-,89,-,-,-,-
O=C1c2ccccc2C(=O)N1N(c1ccccc1)c1ccccc1,.,.,.,.,-,-
Cc1cccc(C)c1NC(=O)c1nc(S(=O)(=O)Cc2ccccc2)ncc1Cl,-,-,596,-,-,-
COc1cc(C2NC(=O)NC(C)=C2C(=O)OCC2CCCCC2)ccc1O (stereo not given),-,-,-,-,-,-
CCn1c2ccccc2c2cc(NC(=O)CSc3nnc(-c4cccc(OC)c4)n3N)ccc21,-,-,57.8,-,-,-
Cc1ccc(N2C(=N)/C(=C3/Nc4ccccc4S3)C(c3ccccc3)C2=O)cc1 (stereo not given),-,.,.,.,-,-
CC(C)c1c(C(=O)N/N=C/c2cccc3ccccc23)nnn1-c1nonc1N,-,-,-,-,-,?
COc1ccccc1C#Cc1cnc2c(c1)C(=O)N([C@H](C)CO)C[C@@H](C)[C@@H](CN(C)C(=O)c1ccc3c(c1)OCO3)O2,.,.,.,.,-,.
O=C(Nc1ccc(S(=O)(=O)N2CCOCC2)cc1)c1ccc(Br)o1,-,-,59,-,-,-
O=c1cc(C2CCCCC2)[nH]c(=O)[nH]1,.,.,.,.,-,-
COc1cc(C(=O)OCC(=O)Nc2ccc(C)cc2)cc(OC)c1OC,-,-,-,-,-,-
Cc1ccc(C(=O)Nc2cccc(-c3nc4ncccc4o3)c2)cc1,-,-,-,-,-,-
CCN(Cc1ccccc1)S(=O)(=O)c1ccc(C(=O)N(CCCN(C)C)c2nc3cc4c(cc3s2)OCO4)cc1,-,-,-,-,-,?
SMILES,HSP90 inh,Platelet DG rel,HSF1 activator,HSF1 inhib,MPTP block,dFosB act
COC(=O)c1ccccc1C(=O)N1CCC(CCC(=O)NC2CC2)CC1,-,-,-,-,-,-
COc1cccc(OCc2ccc(Cl)cc2)c1C#N,-,-,61,-,-,-
CC(C)(C)c1ccc(S(=O)(=O)N2CCCCC2)cc1,-,-,-,-,-,-
COC(=O)c1ccc(-c2nc3ccccc3[nH]2)cc1,-,-,61,-,-,-
Oc1ccc(NC(=S)Nc2ccccc2)cc1,-,-,?,-,-,-
COc1ccc(-c2nc(-c3ccccn3)no2)cc1,94.1,61.4,-,-77.8,-,-
CCCCC(=O)N(C)c1c(C)nc2ccc(C(=O)N(C)CCN(C)C)cn12,.,.,.,.,-,.

# Source: PubChem
